Inhibition data for 66 compounds are collected here from PubChem BioAssay AID1566 (Sanford-Burnham Center for Chemical Genomics, 2009).

About 1,800 (0.62%) of roughly 290,000 compounds were called active. No stated cut-off is given here; in the data, active means inhibition above about 50%; inactive means the rest. The sample as a whole holds a higher share of actives than the screen did.

As usually defined, the inhibition is the relative decrease from the control value, in per cent.

The experiment can be described thus: inhibition of NOD2-driven NF-kB reporter – cell-based, luminescence, uHTS, HEK293 (AID 1566). As to conditions: HEK293 NOD2/NF-kB luciferase reporter, at 4 µM, hits give high values. On the technique in general: In a reporter assay the amount or activity of a reporter protein is the signal.
As to `Cn1nc(C(=O)N2CCC(C(N)=O)CC2)c2c1-c1ccccc1SC2`, the inhibition was 12.9% (inactive).
Turning to `O=C(NC1CCCCCC1)C(=S)NC1CCCCC1`, the inhibition was -56.5% (inactive).
For the compound `Cn1nccc1C(=O)NC1CCCc2c1cnn2-c1cc(F)cc(F)c1` (stereo unspecified), the inhibition is 30.4% (inactive).
As to `COc1ccc(NC(=O)c2ccc(NCC3CCCO3)c([N+](=O)[O-])c2)cc1` (stereo unspecified), the inhibition is 13.3% (inactive).
For `COc1ccc(NC(=O)c2cccc(N3C(=O)C4C5C=CC(C6CC56)C4C3=O)c2)cc1` (stereo unspecified), the inhibition was 9.4% (inactive).
Consider `COc1ccc(N2CCN(CC(=O)NCc3ccccc3)CC2)cc1`, for which the inhibition is -7.3% (inactive).
For the compound `O=C(N/N=C/c1ccccc1O)C1CC(=O)N(c2ccc(Cl)cc2)C1` (stereo unspecified), the inhibition is 47.3% (inactive).
Consider `CCc1oc2ccccc2c1C(=O)c1cc(Br)c(O)c(Br)c1`, for which the inhibition was 51.8% (active).
The figure for `Cc1cc(-c2nnc(SCC(=O)c3ccc(Cl)cc3)o2)no1` is 1.2% (inactive); for `Cc1ccc(S(=O)(=O)Nc2nnc(C(C)(C)C)s2)cc1` it is 20.9% (inactive); for `N#Cc1c(-c2ccccc2)nc(SCc2ccc(Cl)cc2)[nH]c1=O` it is 24.8% (inactive).
`CC(=O)c1sc(NC(=O)C(C)C)nc1C`: the inhibition is 8.3% (inactive).
The figure for `CN(C)S(=O)(=O)c1ccc(Nc2nc(C3CC3)nc3c2nnn3Cc2ccccc2Cl)cc1` is 58.7% (active); for `CC1CCN(S(=O)(=O)c2ccc(NC(=O)CNC3CCCCC3)cc2)CC1` it is -15.2% (inactive); for `CCN(CC(=O)Nc1c(F)cccc1F)C(=O)CCc1c[nH]c2ccccc12` it is -24.9% (inactive).
For `Cc1nc(SCc2ccccc2)nc2c1CCC2`, the inhibition is -57.5% (inactive).
The result for `Cc1ccc(C)c(N2CCN(CC(=O)Nc3ccc([N+](=O)[O-])cc3C(=O)Nc3ccccc3F)CC2)c1` reads -26.6% (inactive).
For the compound `CC(C)CNC(=O)CN(c1ccccc1)S(=O)(=O)c1ccccc1[N+](=O)[O-]`, the inhibition was -10.6% (inactive).
The result for `CCCCn1c(SCC(=O)c2ccccc2)nc2ccsc2c1=O` reads 13.3% (inactive).
The result for `Cc1ccc(OCC(=O)c2cc(C)n(C3CC3)c2C)c([N+](=O)[O-])n1` reads 11.3% (inactive); that for `O=C(N/N=C/c1ccco1)c1cccc(NC(=O)c2ccccc2Cl)c1`, 50.6% (active); that for `COC(=O)Cc1[nH]n(-c2nc3ccccc3s2)c(=O)c1C(C)=Nc1ccc(Cl)cc1`, 6.3% (inactive).
Turning to `CC1=C([N+](=O)[O-])C(c2ccccc2Cl)NC(=O)N1C` (stereo unspecified), the inhibition was 14.3% (inactive).
Consider `COc1ccc(-c2cc(=O)oc3cc(OCC(C)=O)ccc23)cc1`, for which the inhibition is -11.8% (inactive).
For the compound `CSc1nsc(SCC(=O)NCc2ccccc2)n1`, the inhibition was -5.3% (inactive).
On to `C=CCNC(=O)NC(=O)Cn1c(=O)c2c(ncn2CC)n(Cc2ccccc2)c1=O`, for which the inhibition was 17.8% (inactive).
In the case of `Cc1ccc2[nH]c(=O)c3cc(C(=O)N(C)c4ccccc4C)sc3c2c1`, the inhibition was 13.1% (inactive).
As to `COc1ccc(Nc2cc(Nc3ccccc3)ncn2)cc1`, the inhibition was -87% (inactive).
The result for `N/C(=N\OC(=O)c1ccccc1)c1ccccn1` reads -52.6% (inactive); that for `O=C(Nc1nc2ccc(F)cc2s1)c1ccccn1`, 82.1% (active).
Regarding `Cc1cc(-n2c(C)cc(C(=O)CSc3ncnc4ccccc34)c2C)no1`, the inhibition was 52.3% (active).
The result for `Cc1ccc(S(=O)(=O)Nc2ccc3nc(C)sc3c2)cc1` reads 29.3% (inactive); that for `CCCCc1c(C)c(C#N)c2nc3ccccc3n2c1NCCN(C)C`, -20.8% (inactive).
`Cc1nc(N2CCN(c3ccccn3)CC2)c2c(C)c(C(=O)Nc3ccc(F)cc3Cl)sc2n1`: the inhibition was 33.8% (inactive).
The result for `COc1ccc(C(O)(C(C)C)C(CN2CCOCC2)c2ccccc2)cc1` (stereo unspecified) reads 8.6% (inactive); that for `CCCc1cc(=O)oc2cc(OCC(=O)NCc3ccccn3)ccc12`, 8.8% (inactive); that for `CCc1ccc(NC(=S)N2CCC(NC(=O)c3ccccc3)CC2)cc1`, 7.4% (inactive).
As for `Cc1nc2ccc(NS(=O)(=O)c3ccc(F)cc3)cc2s1`, the inhibition is 12.4% (inactive).
On to `CN(C)C(=O)C(OC(=O)c1ccc2c(c1)CCCC2)c1ccccc1` (stereo unspecified), for which the inhibition was 90.9% (active).
Regarding `Cc1sc2ncnc(N3CCN(Cc4ccccc4)CC3)c2c1-c1ccccc1`, the inhibition was -9.7% (inactive).
For `CCOC(=O)CN1C(=O)S/C(=C/c2ccc(O)c([N+](=O)[O-])c2)C1=O`, the inhibition is -11.2% (inactive).
Turning to `CC(C)(C)C1=CC(=O)C(N2CCOCC2)=CC1=O`, the inhibition is 14.9% (inactive).
The result for `CCOC(=O)N1CCN(S(=O)(=O)N2CCCC(C(=O)NCCCN3CC(C)CC(C)C3)C2)CC1` (stereo unspecified) reads -13.2% (inactive); that for `CCS(=O)(=O)N1CCN(C(=O)c2cccc(OC)c2)CC1`, 14.1% (inactive).
Regarding `CN(C1=C(NC(=O)c2ccccc2)C(=O)c2ccccc2C1=O)C1CCS(=O)(=O)C1` (stereo unspecified), the inhibition was -12.3% (inactive).
On to `CCCS(=O)(=O)c1nc(S(=O)(=O)c2ccc(C)cc2)c(N2CCN(CC)CC2)s1`, for which the inhibition is -12.7% (inactive).
Take `COc1ccc(N(CC(=O)N/N=C/c2ccc(N(C)C)cc2)S(=O)(=O)c2ccccc2)cc1`: the inhibition was -57% (inactive).
`Cc1nc(N2CCN(c3ccccn3)CC2)c2c(C)c(C(=O)Nc3ccc(F)cc3F)sc2n1`: the inhibition was 3.4% (inactive).
On to `O=C(Nc1cc2ccccc2oc1=O)c1ccccc1`, for which the inhibition is 18.1% (inactive).
In the case of `CCCc1ccc(-c2ccc(/C=C/C(=O)O)cc2)nc1`, the inhibition was 78.4% (active).
The result for `CCCN(CCC)CC(O)COc1ccc2c(c1)OCO2` (stereo unspecified) reads 4.6% (inactive); that for `COc1ccc(/C=N/NC(=O)c2ccoc2C)cc1COc1ccc(Cl)cc1`, -42% (inactive).
For the compound `COc1ccc(S(=O)(=O)N2CCC(N3CCN(c4ccccc4)CC3)CC2)cc1`, the inhibition was 16.7% (inactive).
The figure for `O=C(CNc1ccccc1)N/N=C/c1ccc([N+](=O)[O-])o1` is 46.1% (inactive); for `Cc1cc(C=C2C(=O)c3ccccc3C2=O)c(C)n1-c1ccc(Cl)cc1` it is 19.2% (inactive); for `Cc1cc(/C=C2\Cc3ccccc3C2=O)c(C)n1-c1ccccc1` it is 59.1% (active).
Turning to `CCOc1ccc(/C=C2\SC(=S)NC2=O)cc1OC`, the inhibition was -106% (inactive).
`O=C(Nc1ccc(Cl)cc1C(F)(F)F)c1ccccc1Cl`: the inhibition was 3.5% (inactive).
For `O=C(Nc1nncs1)C1COc2ccccc2O1` (stereo unspecified), the inhibition is -9% (inactive).
Regarding `O=C(NCCNc1ccc(Cl)cc1[N+](=O)[O-])c1ccccc1F`, the inhibition was -16.6% (inactive).
Take `COc1ccc(-c2nc(CN3CCN(c4cc(C)nc(C)c4)CC3)c(C)o2)c2ccccc12`: the inhibition is 30.3% (inactive).
The figure for `COc1cccc(N2CC(C(=O)Nc3nnc(SCCN4CCOCC4)s3)CC2=O)c1` (stereo unspecified) is 14.1% (inactive); for `Cc1nn(-c2ccccc2)c(=O)c2ccccc12` it is -1.4% (inactive).
The figure for `COc1ccccc1C(=O)Nc1ccc(C(=O)O)cc1` is -1.4% (inactive); for `Cc1ccc(S(=O)(=O)N2CCN(CC(=O)Nc3ccc([N+](=O)[O-])cc3)CC2)cc1C` it is -86.3% (inactive); for `C(=N\Nc1ccc2ccccc2n1)/c1ccc2c(c1)OCCO2` it is 67.8% (active).
